# The campaign covered roughly 2,300 compounds. About 300 (13%) were called active. A selection follows. Unmarked numbers belong to inactive results.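 The calls were made as follows: active = mean inhibition of the replicates above the hit cutoff set in the primary screen (cut at about 17% in these data); inactive = the rest.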
# Target: Sialate O-acetylesterase (Homo sapiens) (UniProt Q9HAT2)
# Assay: sialate O-acetylesterase blockers re-tested – biochemical, fluorescence polarization, FP-Rh probe, triplicate, confirmation (AID 1117263);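 also: 0% = SIAE with DMSO and probe and 100% = probe without SIAE; inhibitors lower polarization as more probe stays unbound to SIAE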
# Conditions: SIAE FP-Rh activity-based probe, at 9.66 µM, stronger effect = higher value
# Sialate O-acetylesterase (Homo sapiens), sequence (Q9HAT2 whole entry, looked up): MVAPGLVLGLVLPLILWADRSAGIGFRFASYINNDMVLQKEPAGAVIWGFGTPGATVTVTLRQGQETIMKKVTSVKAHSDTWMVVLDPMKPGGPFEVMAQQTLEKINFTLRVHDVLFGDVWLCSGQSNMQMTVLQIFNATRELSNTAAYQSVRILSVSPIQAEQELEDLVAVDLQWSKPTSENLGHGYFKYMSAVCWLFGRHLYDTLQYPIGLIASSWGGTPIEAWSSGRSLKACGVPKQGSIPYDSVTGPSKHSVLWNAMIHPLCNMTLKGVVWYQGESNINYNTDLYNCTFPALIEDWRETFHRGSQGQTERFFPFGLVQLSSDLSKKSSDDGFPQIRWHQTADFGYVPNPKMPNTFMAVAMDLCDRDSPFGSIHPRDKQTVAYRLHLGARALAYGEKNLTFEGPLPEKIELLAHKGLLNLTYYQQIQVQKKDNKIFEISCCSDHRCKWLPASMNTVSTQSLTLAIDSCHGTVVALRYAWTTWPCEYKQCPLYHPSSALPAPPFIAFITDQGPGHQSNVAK
row,Structure (SMILES),inhibition
1,O=C(N/N=C/c1sc(N2CCCCC2)nc1-c1cccs1)c1cccnc1,16.6%
2,O=C(O)Cc1sc(-c2ccccc2)nc1-c1cccs1,-3.2%
3,Cc1ccnc(NS(=O)(=O)c2ccc(NC(=O)c3ccc(S(=O)(=O)N4CCOCC4)cc3)cc2)n1,1.77%
4,CCN(CC)CCCC(C)n1c2nc(=O)[nH]c(=O)c-2nc2cc(Cl)ccc21 (centres undefined),25.5% (active)
5,O=c1[nH]n(-c2ccc([N+](=O)[O-])cc2)c(=O)c2ccccc12,19% (active)
6,CCN(C(=O)COC(=O)C1CCN(S(=O)(=O)c2ccc(C)c(C)c2)CC1)C1CCS(=O)(=O)C1 (centres undefined),2.26%
7,Oc1ccc(N=Cc2sc3ccccc3c2Cl)cc1,-0.14%
8,COc1ccc(OC)c(CN2CCN(C(=O)CNC(=O)c3cc(C)cc(C)c3)CC2)c1,-0.63%
9,C=CCN1C(=O)[C@@H](CC(=O)NCC2CCCCC2)[C@]2(C(=O)OC)CCCCC=C12,4.13%
10,COC(=O)C(C)Sc1ccc2nnc(-c3cccc(F)c3)n2n1 (centres undefined),-0.98%
11,Nc1ccc2nc3c(=O)[nH]c(=S)[nH]c3nc2c1,32.7% (active)
12,Cc1cccc(C2c3c(n(C)c(=O)n(C)c3=O)N=C3c4ccccc4C(=O)C32)c1 (centres undefined),-3.19%
13,C/C=C/c1ccc(OCC(=O)OCC(=O)Nc2c(C)nn(-c3ccccc3)c2C)c(OC)c1,3.24%
14,CCn1c(SC)nc(O)c(C(c2ccc(OC)c(O)c2)c2c(O)nc(SC)n(CC)c2=O)c1=O,-4.61%
15,CCOc1ccc(NC(=O)C/C(C)=N/NC(=O)Cc2cccs2)cc1,4.73%
16,CC(C)CCNC(=O)C1CCCN(S(=O)(=O)c2ccc(F)cc2)C1 (centres undefined),1.12%
17,CC(=O)Nc1ccc(S(=O)(=O)Nc2ccc(N3CCCCC3)cc2)cc1,4.68%
18,CC(=O)Nc1cccc([N+](=O)[O-])c1,1.2%
19,CC1CCCCC1NC(=O)/C(C#N)=C/C=C/c1ccccc1[N+](=O)[O-] (centres undefined),-0.36%
20,Cc1cc2ccccc2n1CCNC(=O)COc1ccc2ccccc2c1,9.71%
21,Cc1cccc(C)c1NC(=O)CN(C)C(=O)CCC(=O)c1ccccc1,-0.52%
22,CCOC(=O)C1=C(c2ccccc2)O/C(=C(/C(=O)OC)C(F)(F)F)S1,-7.25%

row,Structure (SMILES),inhibition
1,CCCCn1c(N)c(N(CC(C)C)C(=O)CSc2ccc([N+](=O)[O-])cc2)c(=O)[nH]c1=O,4.78%
2,COc1ccc(N2CCN(c3ccc([N+](=O)[O-])nc3)CC2)cc1,8%
3,O=C(O)c1ccccc1N=N/C(=N/Nc1cc(S(=O)(=O)O)ccc1O)c1ccccc1,9.57%
4,CCCCC[C@H](C)N1C[C@@H](COCc2ccccc2)Oc2cc(N3CC[C@@H](N(C)C)C3)ccc2S1(=O)=O,23.2% (active)
5,CCOc1ccccc1Nc1ccc(C(=O)O)cc1[N+](=O)[O-],-0.47%
6,NNc1nc2c(Cl)cccc2s1,5.82%
7,COc1cc(C(=O)Nn2c(O)c(C3=c4ccccc4=NC3=O)sc2=S)ccc1O,34.8% (active)
8,Cc1nc2cc(NCc3cccs3)ccc2n1C,-2.47%
9,CC1(C)C/C(=C(/C#N)C(N)=O)CCO1,-3.01%
10,Oc1ccc(N=Cc2c(O)ccc3ccccc23)cc1,-1.4%
11,O=C(NNc1c2ccccc2nc2ccccc12)c1cc2ccccc2cc1O,13.8%
12,Cc1ccc(C(=O)N/C(=C/c2ccc(-c3cccc([N+](=O)[O-])c3)o2)C(=O)NCCCN(C)C)cc1,0.77%
13,O=C1CCN(C(=S)NCCc2ccccc2)CC1,-3.6%
14,Cc1ccc(N=C2NC(=O)/C(=C/C=C/c3ccco3)S2)cc1C,-34.3%
15,Cc1nc2ccc(C(=O)N3CCSCC3)cc2s1,-7.27%
16,S=C(Nc1ccc(Br)cc1)NC1CCN(Cc2ccccc2)CC1,2.28%
17,COc1ccc2nc(Nc3nc4cc5c(cc4s3)OCCO5)sc2c1,0.67%
18,Oc1ccc2ccc3cccc[n+]3c2c1,4.67%
19,COCCOC(=O)c1sc(=S)n(CCOC)c1N,9.71%
20,COc1ccc(C2C(C(C)=O)=C(O)C(=O)N2CCc2c[nH]c3ccccc23)cc1 (centres undefined),0.13%
21,COc1ccc(C2OCC3(CO2)SC(=O)NC3=O)cc1OC (centres undefined),-9.1%
22,Cn1c(NN)nc2sc3c(c2c1=O)CCC3,11.8%

row,Structure (SMILES),inhibition
1,O=C(N/N=C/c1ccc(O)c2ccccc12)c1cccnc1,-1.25%
2,CCOC(=O)c1c(C)nn(-c2ncccc2NC(=O)CCC(=O)O)c1C,-3.52%
3,COc1ccc(NC(=O)/C(N=Nc2cccc(S(=O)(=O)Nc3ccc(SC(F)F)cc3)c2)=C(\C)O)cc1,-11.2%
4,Cc1ccc(OCC(=O)Nc2ccc(-c3nnc(-c4ccco4)o3)cc2)cc1,-15.4%
5,CNS(=O)(=O)c1ccc2c(c1)[nH]c(=S)n2C,8.04%
6,CC(C)/C=N/NC(=O)c1cc(Br)ccc1O,4.2%
7,CN1c2ccc(C=O)c3c(C=O)ccc(c23)N(C)C1(C)C,4.27%
8,O=C(NC(=S)Nc1ccc(NC(=O)c2cccs2)cc1)c1ccc([N+](=O)[O-])cc1,15.2%
9,Cc1ccc(/C=N/NC(=O)c2cc3ccccc3cc2O)o1,3.65%
10,CC(=O)Nc1ccc(Nc2cc(C)nc(Nc3ccc(NC(C)=O)cc3)n2)cc1,4.83%
11,CN(C)c1ccc(N/C=C/C(=O)C(F)(F)F)cc1,2.35%
12,CC(C)c1cc(N=O)cc(C(C)C)c1O,-26.2%
13,CCOc1ccc(Nc2nc(Cc3nnc(SCC(=O)c4ccc(C)cc4)o3)cs2)cc1,5.41%
14,CC(NS(=O)(=O)c1ccc(Cl)cc1)C(=O)Nc1ccc2c(c1)OCCO2 (centres undefined),-0.44%
15,Cc1ccc(C2Nc3cccc4cccc(c34)N2)cc1,7.48%
16,S=C(NCCCc1cnc[nH]1)NCCCN(Cc1ccc(Cl)c(Cl)c1)c1ccc(Br)cn1,30.6% (active)
17,O=C(Nc1cccc(Cc2ccccc2)c1)Nc1ccc2nc([C@@H]3O[C@H](CO)[C@@H](O)[C@H](O)[C@H]3O)[nH]c2c1,10.5%
18,Cc1ccc(NC(=S)NCCN2CCOCC2)cc1,2.38%
19,CC(C)(O)C#Cc1ccc(C(=O)N2CCC(C(N)=O)(N3CCCCC3)CC2)cc1,2.82%
20,CC(C)=CCCC1(C)C=Cc2c(ccc3c2[nH]c2cc(O)c(C)cc23)O1 (centres undefined),2.11%
21,Oc1ccc(C2Nc3cccc4cccc(c34)N2)cc1,29.6% (active)
22,CNC(=S)N/N=C/c1cn(Cc2ccc(C)cc2)c2ccccc12,9.36%

row,Structure (SMILES),inhibition
1,Cc1ccc(Nc2nc(-c3ccc(O)cc3O)cs2)nc1,9.2%
2,CN(Cc1ccc(C(F)(F)F)cc1)C(=O)[C@H]1O[C@@H](n2cnc3c(N)ncnc32)[C@H](O)[C@@H]1O,68.3% (active)
3,COc1ccccc1/C=C/C=N/NC(=O)CN1CCN(Cc2ccccc2)CC1,-1.91%
4,CCOC(=O)C1=C(C)N=C2c3ccccc3C(=O)C2C1c1ccc(Br)cc1 (centres undefined),7.01%
5,CCC(C)c1ccc(O)c(/C=N/O)c1 (centres undefined),8.65%
6,O=C1CC(c2ccccc2)=NN1c1ccc([N+](=O)[O-])cc1,-0.43%
7,CCn1c(=O)n(CC)c2cc(N3CCCC3)c(NC(=O)c3ccccc3Br)cc21,2.42%
8,CNC(=S)NNC(=O)c1oc2nc(-c3ccccc3)cc(-c3ccco3)c2c1N,3.72%
9,Oc1ccccc1C1=NN(c2ccccc2)C(c2ccccc2)C1 (centres undefined),6.69%
10,COc1cccc(/C=N/Nc2cc(C)nc(-c3ccccc3O)n2)c1O,-14.6%
11,NS(=O)(=O)c1ccc(NC(=O)COC(=O)c2c3c(nc4ccccc24)/C(=C\c2ccc4c(c2)OCO4)CCC3)cc1,-152%
12,O=C(CSc1ccc(-c2ccco2)nn1)Nc1cccc(F)c1,0.25%
13,CCOc1ccc(Cn2c(SCCCCC#N)nc3c2c(=O)n(C)c(=O)n3C)cc1OCC,3.27%
14,O=C(CC[C@H]1O[C@@H](n2ccc(=O)[nH]c2=O)[C@H](O)[C@@H]1O)N[C@H](Cc1ccccc1)C(=O)NCCCN1CCCC1=O,32.5% (active)
15,Nc1ncnc2c1ncn2[C@@H]1O[C@H](C(=O)NCC(F)(F)F)[C@@H](O)[C@H]1O,44.1% (active)
16,Cc1nc(-c2ccc(Cl)cc2)sc1C(=O)NN,-2.12%
17,Oc1ccc(CNc2ccccc2O)cc1,-1.96%
18,Oc1ccc(/C=N/N(Cc2ccccc2)c2ccccc2)cc1,9.47%
19,Cc1cc2ccccn2c1C(=O)c1cccc(F)c1,-0.9%
20,COc1ccc(/C=N/NC(=O)c2ccncc2)cc1CN1CCCc2ccccc21,22.8% (active)
21,CCOc1ccc(Nc2nc(Cc3nnc(SCC(=O)NC4CCCC4)n3C)cs2)cc1,5.78%
22,COc1ccc2[nH]c(=S)cc(C)c2c1,-5.42%

row,Structure (SMILES),inhibition
1,Cc1[nH]c2ccccc2c1C(=O)CSCC(=O)O,-9.03%
2,Cn1cccc1/C=N/NC(=O)CNc1cccc2ccccc12,5.62%
3,CN(CC(=O)Nc1cccc(F)c1)CC(=O)Nc1cccc([N+](=O)[O-])c1,1.24%
4,CCOc1cc(N2CCOCC2)c(OCC)cc1NC(=O)COc1cccc2cccnc12,8.9%
5,CCOC(=O)/C(N=Nc1cc(C(=O)O)cc(C(=O)O)c1)=C(\O)CCl,2.21%
6,O=C1CCCC(O)=C1N=Nc1ccc(S(=O)(=O)N2CCOCC2)cc1,3.36%
7,COc1ccc(-c2csc(Nc3ccc(O)cc3)n2)cc1,2.15%
8,CCOC(=O)N1CCN(C(=O)CSc2ccc(Cl)cc2)CC1,-2.01%
9,CCOC(=O)C1Sc2[nH]c(=O)sc2C(c2ccc(Cl)cc2)C1C(=O)OCC (centres undefined),5.84%
10,CC(=O)CSc1nnc(CSc2ncccn2)n1C1CCCCC1,-1.2%
11,NNC(=O)c1oc2nc(-c3ccccc3)cc(-c3ccco3)c2c1N,56% (active)
12,CCOC(=O)C(=O)C1C(=O)Nc2ccccc21 (centres undefined),6.34%
13,c1ccc2[nH]c(-c3nc4ccccc4[nH]3)nc2c1,5.66%
14,COc1ccc(-c2cc(C(=O)NC(Cc3c[nH]c4ccccc34)C(=O)O)c(C)o2)cc1OC (centres undefined),10.6%
15,COC(=O)C1=C(NC(=O)C(C)(C)C)CCS1,0.95%
16,COc1ccc(Cc2nc3ccc(C(=O)N4CCC(N(C)C)C4)cc3o2)cc1 (centres undefined),-0.71%
17,C[C@@H]1O[C@@H](OC[C@H]2O[C@@H](Oc3c(-c4ccc(O)cc4)oc4cc(O)cc(O)c4c3=O)[C@H](O)[C@@H](O)[C@@H]2O)[C@H](O)[C@H](O)[C@H]1O,6.07%
18,O=C(Nc1ccccc1N1CCCC1)c1ccc(F)c(S(=O)(=O)N2CCOCC2)c1,-3.75%
19,COc1cc(/C=N\Nc2nc(-c3cccs3)c(NC(C)=O)s2)ccc1O,13.2%
20,COc1ccc(CCNc2ncnc3nc[nH]c23)cc1OC,-2.94%
21,O=C(NN=C1CCC(=NNC(=O)c2cccnc2)CC1)c1cccnc1,6.57%

# Source: PubChem BioAssay AID1117263 (The Scripps Research Institute Molecular Screening Center, 2014)
